In PubChem BioAssay:
Where “and” joins values, the source holds several entries; their conditions need not be identical. Identical values can stand only once. Records with an inconclusive call do not appear. Calls of active or inactive are those of the source. Unless noted, no rule for the calls is given here.

Columns and labels:
[1] = biological target: ATP-dependent translocase ABCB1 (Homo sapiens) (UniProt P08183); assay: P-glycoprotein substrate transport blockade – cell-based (AID 377; in the data active = fluorescence slope change above about 50%); conditions: MDR1-expressing cells, fluorescent substrate accumulation slope; stronger effect = higher value; concentration not given here
[2] = viability loss in pontine glioma line – cell-based, SU-DIPG-XVII, MIPE5.0, CellTiter-Glo, qHTS, dose response (AID 1347060; cut-off not given, nearly all actives have AC50 up to about 26 µM;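 also: cells exposed to compound for 48 hours before viability readout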); conditions: CellTiter-Glo ATP luminescence
[3] = viability loss in pontine glioma line – cell-based, SU-DIPG-XIII, MIPE4.0, CellTiter-Glo, qHTS, dose response (AID 1347061; cut-off not given, nearly all actives have AC50 up to about 37 µM;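 also: cells exposed to compound for 48 hours before readout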); conditions: CellTiter-Glo ATP luminescence
[4] = viability loss in pontine glioma line – cell-based, SU-DIPG-XIII, MIPE5.0, CellTiter-Glo, qHTS, dose response (AID 1347064; cut-off not given, nearly all actives have AC50 up to about 23 µM;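 also: cells exposed to compound for 48 hours before the viability read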); conditions: CellTiter-Glo ATP luminescence
[5] = viability loss in pontine glioma line – cell-based, SU-DIPG-XXV, MIPE5.0, CellTiter-Glo, qHTS, dose response (AID 1347065; cut-off not given, nearly all actives have AC50 up to about 26 µM;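 also: cells exposed to compound for 48 hours before ATP readout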); conditions: CellTiter-Glo ATP luminescence
[6] = growth inhibition of DIPG cells – cell-based, MIPE4.0 library, CellTiter-Glo luminescence, qHTS (AID 1347066; cut-off not given, nearly all actives have AC50 up to about 30 µM;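 also: cells exposed to compound for 48 hours before readout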); conditions: SU-DIPG-VI viability, CellTiter-Glo ATP luminescence
[7] = JHH-DIPG-1 glioma cell viability, MIPE5.0 library, CellTiter-Glo luminescence, qHTS (AID 1347067; cut-off not given, nearly all actives have AC50 up to about 26 µM;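 also: cells exposed to compound for 48 hours before readout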); conditions: JHH-DIPG-1 glioma viability, CellTiter-Glo ATP luminescence
[8] = GFP-Q80 aggregate reduction, neuronal-like cells, cell-based, NGF-treated PC12, GFPQ80 (AID 1614); conditions: PC12 NGF-treated GFP-polyQ80 inclusion reduction;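 also: lower means fewer inclusions and 0 means no inclusions at all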
[9] = compounds altering circadian rhythm period length – cell-based, LOPAC library, luminescence reporter (AID 2774); conditions: circadian reporter cells, at 7 µM, actives lie on both sides;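 also: values are relative to mean of DMSO wells on each plate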
[10] = system: Hepatitis C virus NS3 helicase; assay: blockers of NS3h binding to ssDNA – biochemical, fluorescence polarization, LOPAC1280 library, primary screen (AID 687035; in the data active = inhibition above about 37%); conditions: Purified HCV NS3 helicase, Cy5-dT15 ssDNA binding fluorescence polarization; stronger effect = higher value; concentration not given here
[11] = compounds altering Cy5-DNA-NS3h complex signal – biochemical, LOPAC1280, artefact control for HCV NS3 helicase inhibitor project (AID 687037); conditions: Cy5-DNA-NS3h complex fluorescence interference counterscreen
[12] = viability loss in pontine glioma line – cell-based, SU-DIPG-IV, MIPE4.0, CellTiter-Glo, qHTS, dose response (AID 1347063; cut-off not given, nearly all actives have AC50 up to about 30 µM;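 also: compound exposure lasted 48 hours before the viability readout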); conditions: CellTiter-Glo ATP luminescence
[13] = blockers of cellular phospholipid synthesis – cell-based, LOPAC library, screen 4, primary screen (AID 1347384); conditions: animal cells, phospholipid biosynthesis inhibition screen; at 10 µM
[14] = growth inhibition, single agent or in combination, cell-based, chromothripsis tumors, cisplatin or BGB combos (AID 1671449; in the data active = inhibition above about 80%;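 also: cells exposed for 96 hours; 0% = vehicle DMSO and 100% = killing by high DMSO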); conditions: LFS_MB_P medulloblastoma cells
[15] = growth inhibition, single agent and combos, cell-based, chromothripsis tumors, cisplatin or BGB combos (AID 1671450; in the data active = inhibition above about 80%;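 also: cells exposed to compound for four days; 0% = vehicle DMSO and 100% = cell killing by high DMSO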); conditions: HDN33 neuroblastoma cells, stronger effect = higher value
[16] = growth inhibition, single agents and combos, ICB984, cell-based, cisplatin or BGB combos, synergistic combos for chromothripsis tumors (AID 1671451); conditions: ICB984 medulloblastoma cells, drug combinations, stronger effect = higher value;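 also: cells exposed for 96 hours before readout; 0% = vehicle DMSO and 100% = killing by high DMSO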
[17] = growth inhibition, single agents and combos, HTB85, cell-based, BGB or cisplatin IC20 combos, synergistic combos for chromothripsis tumors (AID 1671453; in the data active = inhibition above about 80%;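 also: cells exposed for 96 hours before readout; 0% = vehicle DMSO and 100% = high DMSO killing control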); conditions: HTB85 osteosarcoma cells, drug combinations, stronger effect = higher value
[18] = viability loss in pontine glioma line – cell-based, JHH-DIPG-1, MIPE4.0, CellTiter-Glo, qHTS, dose response (AID 1347062; cut-off not given, nearly all actives have AC50 up to about 27 µM); conditions: JHH-DIPG-1 viability, CellTiter-Glo ATP luminescence
[19] = system: Neuropilin-2 / VEGF-C interaction (human); assay: small molecules blocking Neuropilin-2/VEGF-C interaction – biochemical, microplate binding format, z-score (AID 743281); conditions: microplate NRP2/VEGF-C binding assay; stronger effect = lower value

Sequence of ATP-dependent translocase ABCB1 (Homo sapiens) (P08183 whole entry, looked up): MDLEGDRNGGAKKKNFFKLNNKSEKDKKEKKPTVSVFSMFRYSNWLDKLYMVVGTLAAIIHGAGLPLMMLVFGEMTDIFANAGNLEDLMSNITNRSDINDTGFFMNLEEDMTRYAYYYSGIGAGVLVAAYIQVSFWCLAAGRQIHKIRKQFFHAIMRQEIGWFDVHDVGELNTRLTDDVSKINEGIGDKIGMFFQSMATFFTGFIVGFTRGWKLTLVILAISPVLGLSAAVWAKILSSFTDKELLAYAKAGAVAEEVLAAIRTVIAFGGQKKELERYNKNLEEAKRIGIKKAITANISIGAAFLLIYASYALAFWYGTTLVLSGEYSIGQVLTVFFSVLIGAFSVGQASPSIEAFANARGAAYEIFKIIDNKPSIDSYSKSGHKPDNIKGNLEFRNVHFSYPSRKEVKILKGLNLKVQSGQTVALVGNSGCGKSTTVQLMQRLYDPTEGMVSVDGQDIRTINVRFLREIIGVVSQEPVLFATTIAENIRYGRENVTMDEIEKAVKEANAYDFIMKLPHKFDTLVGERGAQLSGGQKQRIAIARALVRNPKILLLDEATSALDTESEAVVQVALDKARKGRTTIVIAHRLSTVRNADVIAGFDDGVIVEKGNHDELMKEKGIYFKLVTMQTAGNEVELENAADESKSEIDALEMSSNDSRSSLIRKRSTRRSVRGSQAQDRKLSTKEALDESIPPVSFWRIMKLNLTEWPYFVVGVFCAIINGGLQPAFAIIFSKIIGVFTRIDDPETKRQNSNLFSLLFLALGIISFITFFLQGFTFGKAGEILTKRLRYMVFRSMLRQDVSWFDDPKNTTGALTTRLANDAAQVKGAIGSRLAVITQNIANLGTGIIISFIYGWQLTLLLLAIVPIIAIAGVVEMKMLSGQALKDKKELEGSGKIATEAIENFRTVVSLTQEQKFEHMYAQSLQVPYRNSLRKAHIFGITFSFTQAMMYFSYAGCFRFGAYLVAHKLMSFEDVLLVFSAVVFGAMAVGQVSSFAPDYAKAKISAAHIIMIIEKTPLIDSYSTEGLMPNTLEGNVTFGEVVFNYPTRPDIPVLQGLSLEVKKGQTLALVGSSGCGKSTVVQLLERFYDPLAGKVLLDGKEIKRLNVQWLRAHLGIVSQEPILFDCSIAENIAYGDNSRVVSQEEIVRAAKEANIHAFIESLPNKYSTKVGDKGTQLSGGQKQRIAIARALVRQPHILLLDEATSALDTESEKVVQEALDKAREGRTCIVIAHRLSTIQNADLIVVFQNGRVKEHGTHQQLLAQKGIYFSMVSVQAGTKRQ

SMILES: COC(=O)Nc1nc2ccc(C(=O)c3ccccc3)cc2[nH]1
- fluorescence slope change [1]: 92.4% (active)
- AC50 [2]: 93.4 nM (active)
- AC50 [3]: 18700 nM (active)
- AC50 [4]: 417 nM (active)
- AC50 [5]: 332 nM (active)
- outcome [6]: inactive
- AC50 [7]: 468 nM (active)

SMILES: Cn1cnc([N+](=O)[O-])c1Sc1ncnc2nc[nH]c12
- fluorescence slope change [1]: 53.6% (active)
- inclusion score [8]: 2
- period change [9]: 0.485 h (inactive)
- inhibition [10]: -2% (inactive)
- fluorescence ratio (interference) [11]: 1 (inactive)
- outcome [12]: inactive
- AC50 [5]: 6610 nM (active)
- outcome [13]: inactive
- inhibition ([14]; at 0.5 µM, stronger effect = higher value): -24.5% (inactive) and -18.6% (inactive)
- inhibition ([14]; measured here: combination with BGB IC20, at 0.005 µM): -29.8% and -1.49%
- inhibition ([14]; measured here: combination with BGB IC40, at 0.005 µM): -7.88% and -5.24%
- inhibition ([14]; measured here: combination with BGB IC40, at 0.05 µM): -1.05% and 8.34%
- inhibition ([14]; measured here: combination with cisplatin, at 0.5 µM, stronger effect = higher value): -41.8% and -13.7%
- inhibition ([14]; measured here: combination with cisplatin, at 5 µM, stronger effect = higher value): -15% and -14.9%
- inhibition ([15]; BGB combo, at 5 µM): 27% and -4.71%
- inhibition ([15]; at 0.5 µM): 9.11% (inactive) and 3.47% (inactive)
- inhibition ([15]; cisplatin combo, at 5 µM): 18.8% and 16.9%
- inhibition ([15]; measured here: with BGB IC20 combination, at 0.5 µM): 3.66% and -16.5%
- inhibition ([15]; measured here: with cisplatin IC20 combination, at 0.5 µM): 5.32% and -7.32%
- inhibition ([15]; single agent, at 5 µM): 55.4% and 48.5%
- inhibition ([16]; BGB IC20 combo, at 0.005 µM): -7.33% and 0.138%
- inhibition ([16]; BGB IC40 combo, at 0.005 µM): -44% and -68.5%
- inhibition ([16]; BGB IC40 combo, at 0.05 µM): -15.3% and -11.2%
- inhibition ([16]; at 0.5 µM): -19.6% (inactive) and -22.9% (inactive)
- inhibition ([16]; cisplatin combo, at 0.05 µM): -15.3% and -15.6%
- inhibition ([16]; cisplatin combo, at 0.5 µM): -29.3% and -25.2%
- inhibition ([16]; cisplatin combo, at 5 µM): -23% and 1.4%
- inhibition ([16]; measured here: 5 uM single agent, at 5 µM): -20.7% and -15.2%
- inhibition ([17]; at 0.5 µM): -24.4% (inactive) and -11% (inactive)
- inhibition ([17]; measured here: with BGB IC20, at 0.5 µM): -62.4% and -24%
- inhibition ([17]; measured here: with BGB IC20, at 5 µM): -10.9% and -18.4%
- inhibition ([17]; measured here: with cisplatin IC20, at 0.5 µM): -12.7% and 1.06%
- inhibition ([17]; measured here: with cisplatin IC20, at 5 µM): 8.32% and 19.5%
- inhibition ([17]; single agent, at 5 µM): 11% and -0.274%

SMILES: Clc1ccc2c(c1)C(N1CCNCC1)=Nc1ccccc1O2
- fluorescence slope change [1]: 156% (active)
- period change [9]: 0.105 h (inactive)
- inhibition [10]: -4% (inactive)
- fluorescence ratio (interference) [11]: 1 (inactive)
- outcome [3]: inactive
- outcome [18]: inactive
- outcome [12]: inactive
- outcome [6]: inactive
- outcome [13]: inactive

SMILES: Cc1ccccc1C(OCCN(C)C)c1ccccc1 (stereo not given)
- fluorescence slope change [1]: 22.7% (inactive)
- inclusion score [8]: 2
- period change [9]: 0.21 h (inactive)
- inhibition [10]: -2% (inactive)
- fluorescence ratio (interference) [11]: 0.9 (inactive)
- outcome [3]: inactive
- outcome [18]: inactive
- outcome [12]: inactive
- outcome [6]: inactive
- outcome [13]: inactive

SMILES: NS(=O)(=O)c1cc2c(cc1C(F)(F)F)NC(Cc1ccccc1)NS2(=O)=O (stereo not given)
- fluorescence slope change [1]: 16.6% (inactive)
- inclusion score [8]: 2

SMILES: CC(=O)CCCCn1c(=O)c2c(ncn2C)n(C)c1=O
- fluorescence slope change [1]: 121% (active)
- inclusion score [8]: 2
- period change [9]: 0.02 h (inactive)
- inhibition [10]: -4% (inactive)
- fluorescence ratio (interference) [11]: 1 (inactive)
- z-score [19]: -0.728 (inactive)
- outcome [13]: inactive

SMILES: Cc1ccc(S(=O)(=O)NC(=O)NN2CCCCCC2)cc1
- fluorescence slope change [1]: 5.1% (inactive)
- inclusion score [8]: 2
- period change [9]: 0.08 h (inactive)
- inhibition [10]: -1% (inactive)
- fluorescence ratio (interference) [11]: 1 (inactive)
- outcome [13]: inactive
